Unmarked numbers belong to inactive results. Calls of active or inactive are those of the source. The rule behind the calls is not given here.
test system: HIV-1 nucleocapsid protein NCp7 (binding to TG oligonucleotide); experiment: HIV Nucleocapsid (AID 346); conditions: HIV-1 NC / fluorescein-TGTGTGTG probe, fluorescence polarization;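 note: potency is for inhibitors that block NC binding and lower polarization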
How it was run: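 HIV-1 NC (100 nM) binding to fluorescein-labelled ssDNA TG4xF (10 nM) in Hepes pH 7.5, 250mM NaCl, 1uM ZnCl2, TCEP and 2-mercaptoethanol; compounds pin-transferred, 1 hr room temperature, fluorescence polarization read on CCD imager.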
Potency is the fitted concentration of half-maximal effect.

Structure (SMILES)	Potency
COc1ncc2nc(-c3cccc(C#N)c3)c(=O)n(CCC#N)c2n1	> 20 µM
COc1ccccc1-c1nccc(NCc2cnc(C)cn2)n1	> 20 µM
COC(=O)N1CCC2(CC1)CN(C(c1ccccc1)c1ccccc1)C2	> 20 µM
COc1ccccc1CCn1c(=O)c(-c2ccc(Cl)cc2)nc2cncnc21	> 20 µM
CN(C)Cc1ccccc1-c1nc(NC2CCNCC2)c2ccccc2n1	> 20 µM
FC(F)(F)c1ccccc1-c1nc(NCCN2CCOCC2)c2ccccc2n1	> 20 µM
CNc1cc(-c2ccccc2C)ncn1	> 20 µM
COc1ccc(C(=O)N2CCC3(CCN(C(=O)Nc4ccccc4)CC3)CC2)cc1	> 20 µM
COc1ccc(C(=O)N2CCC[C@@]3(CCN(c4ccncc4)C3)C2)cc1	> 20 µM
COc1ccc(Oc2ncc3nc(-c4cccc(C#N)c4)c(=O)n(C)c3n2)cc1	> 20 µM
N#Cc1ccc(CN2CC3(CCN(C(=O)c4cccc(F)c4)CC3)C2)cc1	> 20 µM
COCC(=O)N1CCC2(CC1)CN(C(=O)Nc1cccc(C#N)c1)C2	> 20 µM
Cc1cccc(CNc2ncncc2-c2ccc(C(=O)N(C)C)cc2)c1	> 20 µM
O=C(c1cccc(F)c1)N1CCC2(CC1)CN(c1ccccc1)C2	> 20 µM
COCCn1c(=O)c(-c2cccc(C#N)c2)nc2cnc(N3CCOCC3)nc21	> 20 µM
c1nc(N2CCNCC2)c2cc(-c3ccoc3)ccc2n1	> 20 µM
CC(C)NC(=O)N1CC2(CCN(C(=O)c3cc(C(F)(F)F)cc(C(F)(F)F)c3)CC2)C1	> 20 µM
CS(=O)(=O)N1CCC[C@@]2(CCN(Cc3ccc(C#N)cc3)C2)C1	> 20 µM
Cc1ccccc1-c1nc(Nc2ccncc2)c2ccccc2n1	> 20 µM
COc1cccc(Cn2c(=O)c(-c3cccs3)nc3cnc(N4CCNCC4)nc32)c1	> 20 µM

Structure (SMILES)	Potency
COCCn1c(=O)c(-c2ccc(Cl)cc2)nc2cnc(Oc3ccc(OC)cc3)nc21	> 20 µM
COCCNc1nc(-c2ccccc2CN(C)C)nc2ccccc12	> 20 µM
CN1CCN(c2ncnc3ccc(-c4ccc5c(c4)OCO5)cc23)CC1	> 20 µM
COc1ccc(-n2c(=O)c(-c3cccs3)nc3cnc(Nc4ccccc4)nc32)cc1	4.01 µM (active)
COCCn1c(=O)cnc2cnc(Oc3ccc(OC)cc3)nc21	> 20 µM
COc1ccccc1CCn1c(=O)c(-c2cn(C)c3ccccc23)nc2cncnc21	> 4 µM
COc1ccc(-n2c(=O)c(CCc3ccccc3)nc3cnc(OC)nc32)cc1	> 20 µM
COc1cccc(-c2cncnc2NCc2ccccc2OC)c1	> 20 µM
N#Cc1ccc(CN2CCC3(CC2)CCN(C(=O)c2cc(C(F)(F)F)cc(C(F)(F)F)c2)CC3)cc1	> 20 µM
COc1cccc(Nc2ncc3nc(-c4ccc(Cl)cc4)c(=O)n(C4CC4)c3n2)c1	> 4 µM
COc1ccccc1CNc1ncnc2ccc(-c3ccoc3)cc12	> 20 µM
CCNc1ncc2nc(C)c(=O)n(C[C@H]3CCCO3)c2n1	> 20 µM
COc1ccc(NC(=O)N2CCC3(CC2)CCN(S(C)(=O)=O)CC3)cc1	> 20 µM
COCCn1c(=O)c(-c2cccc(C#N)c2)nc2cnc(N3CCNCC3)nc21	> 20 µM
Cc1ccccc1-c1ccc2ncnc(NCc3cccnc3)c2c1	> 20 µM
O=C(c1cnccn1)N1CCC2(CCCN(Cc3ccccc3)C2)CC1	> 20 µM
COc1ncc2nc(-c3ccccc3)c(=O)n(-c3ccccc3)c2n1	> 20 µM
c1csc(CNc2ncncc2-c2ccoc2)c1	> 20 µM
COc1ccccc1-c1cncnc1NCCN1CCOCC1	> 20 µM
COCCn1c(=O)cnc2cnc(Oc3ccccc3)nc21	> 20 µM

Reference: PubChem BioAssay (NCATS)
